Test results reported in PubChem BioAssay (NCATS).
Results filed as inconclusive are left out. Active and inactive are the calls of the source. The call rests on the fitted dose curve; in most records, active means well fitted curve in the direction sought with a large enough effect; inconclusive means small, poorly fitted or top-dose-only effect, or another doubt; inactive means no such curve, though single readings can be large; an effect the other way counts as inactive or inconclusive.

Tests used:
[1] = Cellular Toxicity (caspase-3) HepG2 (AID 654);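 further: cells exposed to compound for 16 hours before reading; 0% = DMSO alone and 100% = caspase signal from 100 µM tamoxifen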
Summary of the method: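 HepG2 cells (1500/well) were treated 16 h at 37 °C in complete medium, then caspase 3/7 activity was read by Caspase-Glo luminescence. Data were normalized to DMSO and 100 uM tamoxifen; AC50 came from Hill-equation fits of qHTS concentration-response.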

[2] = Cellular Toxicity (caspase-3) Jurkat (AID 655);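 further: cells exposed to compound for 16 h at 37 °C before reading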
Summary of the method: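 Jurkat cells (5000/well) in complete medium were treated with compounds for 16 hr at 37 °C, then Caspase-Glo 3/7 luminescence was read after 20 min at room temperature. Data normalized to DMSO (basal) and 100 uM tamoxifen (100%); AC50 from Hill fit.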

[3] = Cellular Toxicity (caspase-3) HUV-EC-C (AID 656)
Summary of the method: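 HUV-EC-C endothelial cells, 1000/well, were pre-incubated 5 hr at 37°C, then exposed to compounds for 16 hr at 37°C. Caspase-Glo 3/7 luminescence was read after 20 min at room temperature. AC50 came from Hill fits, normalized to DMSO and 100 uM tamoxifen.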

[4] = Cellular Toxicity (caspase-3) SHSY5Y (AID 657)
Summary of the method: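 SH-SY5Y human neuroblastoma cells (1500/well) were treated with compounds for 16 h at 37 °C, then Caspase-Glo 3/7 luminescence was read after 1 h at room temperature. Data normalized to DMSO and 10 uM staurosporine; AC50 from Hill fits.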

[5] = Cellular Toxicity (caspase-3) BJ (AID 658); details: Potency: caspase-3 activation;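 further: 0% = DMSO basal and 100% = 10 µM staurosporine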
Summary of the method: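 BJ human foreskin fibroblasts, 1000 cells/well, treated 16 hours at 37 °C in complete medium; caspase 3/7 activity by Caspase-Glo luminescence after 1 hr at room temperature. Normalized to DMSO and 10 uM staurosporine; AC50 from Hill fits.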

[6] = Cellular Toxicity (caspase-3) MRC-5 (AID 659);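 further: 0% = DMSO basal and 100% = 10 µM staurosporine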
Summary of the method: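 MRC-5 human normal lung fibroblasts, 1500 cells/well, treated 16 h at 37 °C in complete medium. Caspase 3/7 measured by Caspase-Glo luminescence after 1 h at room temperature. Normalized to DMSO and 10 uM staurosporine; AC50 from Hill fit.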

[7] = Cellular Toxicity (caspase-3) Mesangial (AID 660)
Summary of the method: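 Human renal glomerular mesangial cells, 1000/well, 5 h at 37 C before 16 h compound treatment. Caspase-Glo 3/7 luminescence after 20 min; normalized to DMSO and 100 uM tamoxifen, AC50 from Hill fit.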

[8] = Cellular Toxicity (caspase-3) SK-N-SH (AID 661); details: SK-N-SH caspase-3 activation, qHTS; caspase-3 activation: at 91.7 µM (top of the series), DMSO as zero, staurosporine as full;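 further: 0% = DMSO basal and 100% = 10 µM staurosporine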
Summary of the method: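 Human SK-N-SH neuroblastoma cells, 1500/well, were exposed to compounds for 16 hours at 37 °C. Caspase-Glo 3/7 luminescence was normalized to DMSO (basal) and 10 uM staurosporine (100%), and AC50 came from a Hill fit.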

[9] = Cellular Toxicity (caspase-3) Hek293 (AID 664); details: HEK293 caspase-3 activation, DMSO = 0%, 100 µM tamoxifen = 100%; at 92.2 µM (top of the series);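 further: cells exposed to compound for 16 h at 37 °C before readout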
Summary of the method: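 HEK293 cells in complete medium treated 16 h at 37 °C, then Caspase-Glo 3/7 luminescence read after 20 min at room temperature. Normalized to DMSO and 100 uM tamoxifen; AC50 from Hill fit of concentration-response.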

[10] = Cellular Toxicity (caspase-3) N2a (AID 665);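 further: compound exposure lasted 16 h at 37 °C before readout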
Summary of the method: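 Mouse N2a neuroblastoma cells, 1500 per well, treated 16 h at 37 °C in complete medium; caspase-3/7 activity by Caspase-Glo luminescence after 1 h. Normalized to DMSO and 10 uM staurosporine; AC50 from Hill fits.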

[11] = Cellular Toxicity (caspase-3) NIH 3T3 (AID 666);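 further: caspase signal read after 16 h compound exposure; 0% = DMSO basal and 100% = 100 µM tamoxifen stimulation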
Summary of the method: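 Mouse NIH 3T3 fibroblasts (1000/well) treated 16 h at 37 C; caspase-3/7 activity measured by Caspase-Glo 3/7 luminescence after 20 min. Normalized to DMSO and 100 uM tamoxifen; AC50 from Hill fits.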

[12] = Cellular Toxicity (caspase-3) Renal Proximal Tubule (AID 667);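 further: cells exposed to compound for 16 hours at 37 °C before detection; 0% = DMSO basal and 100% = 10 µM staurosporine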
Summary of the method: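 Primary rat proximal tubule cells, 1000/well, 5 h plating at 37 °C, then compound 16 h at 37 °C. Caspase-Glo 3/7 reagent, 1 h RT, luminescence. Normalized to DMSO (basal) and 10 uM staurosporine (100%); Hill-fit AC50.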

[13] = Cellular Toxicity (caspase-3) H-4-II-E (AID 663);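 further: cells exposed to compound for 16 hr before readout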
Summary of the method: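 Rat hepatoma H-4-II-E cells (1500/well) plated 5 hr, then exposed to compound titrations for 16 hr at 37 °C. Caspase-Glo 3/7 luminescence read after 20 min at RT; data normalized to DMSO and 100 uM tamoxifen, AC50 from Hill fits.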

[14] = target: Cytochrome P450 3A4 (Homo sapiens) (UniProt P08684); assay: qHTS Assay for Activators of Cytochrome P450 3A4 (AID 885); further: nearly all actives have a fitted effect of over 65% in size
Summary of the method: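 Steps: enzyme/substrate mix dispensed; compound added, 10 min RT; NADPH regeneration solution added, 60 min RT; luciferin detection buffer stops reaction; 20 min later luminescence measured.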

[15] = Confirmation and Secondary Assay for Modulators of Hemoglobin Beta Chain Splicing at IVS2 654 locus (AID 910);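 further: HeLa cells stably carrying EGFP split by mutant beta-globin IVS2-654 intron; % of control where 0% means no effect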
Summary of the method: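 HeLa cells stably expressing EGFP interrupted by β-globin IVS2-654 intron, seeded overnight in Opti-MEM/2% FCS, then treated 2 days at 37 °C. Restored splicing read as total peak GFP intensity per well by laser scanning cytometry (488 nm excitation, 500–520 nm emission); 500 nM antisense PNA as control.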

[16] = target: Cytochrome P450 2D6 (Homo sapiens) (UniProt P10635); assay: qHTS Assay for Inhibitors and Substrates of Cytochrome P450 2D6 (AID 891); further: nearly all actives have a fitted effect of over 60% in size; further: potency means the concentration at half of the fitted maximal effect
Summary of the method: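 Human CYP2D6 (5 nM) with 30 uM Luciferin-ME EGE (at Km) in 100 mM KPO4, compound preincubated 10 min, then NADPH regeneration system for 60 min at room temperature. Luciferin read by luminescence; normalized to 1.43 uM quinidine.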

[17] = target: Cytochrome P450 2C9 (Homo sapiens) (UniProt P11712); assay: qHTS Assay for Inhibitors and Substrates of Cytochrome P450 2C9 (AID 883); further: on the % scale 0 is the no-effect control and ±100 the full control effect; nearly all actives have a fitted effect of over 60% in size
Summary of the method: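 Signal: luciferase luminescence reporting luciferin produced by CYP2C9. Conditions: 10nM enzyme, Luciferin-H 100uM at KM, 25mM KPO4, 37C, 60 min NADPH-driven reaction. Reference: 57uM sulphaphenazole as 100% inhibition.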

[18] = target: Cytochrome P450 3A4 (Homo sapiens) (UniProt P08684); assay: qHTS Assay for Inhibitors and Substrates of Cytochrome P450 3A4 (AID 884); further: on the % scale 0 is the no-effect control and ±100 the full control effect; nearly all actives have a fitted effect of over 50% in size
Summary of the method: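 20 nM human CYP3A4 with 25 uM Luciferin-PPXE (at KM) in 200 mM KPO4, preincubated 10 min with compound; NADPH regeneration started a 60 min RT reaction. Luciferin detected by luminescence, normalized to 57 uM ketoconazole as full inhibition.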

Cytochrome P450 3A4 (Homo sapiens), sequence (P08684 whole entry, looked up): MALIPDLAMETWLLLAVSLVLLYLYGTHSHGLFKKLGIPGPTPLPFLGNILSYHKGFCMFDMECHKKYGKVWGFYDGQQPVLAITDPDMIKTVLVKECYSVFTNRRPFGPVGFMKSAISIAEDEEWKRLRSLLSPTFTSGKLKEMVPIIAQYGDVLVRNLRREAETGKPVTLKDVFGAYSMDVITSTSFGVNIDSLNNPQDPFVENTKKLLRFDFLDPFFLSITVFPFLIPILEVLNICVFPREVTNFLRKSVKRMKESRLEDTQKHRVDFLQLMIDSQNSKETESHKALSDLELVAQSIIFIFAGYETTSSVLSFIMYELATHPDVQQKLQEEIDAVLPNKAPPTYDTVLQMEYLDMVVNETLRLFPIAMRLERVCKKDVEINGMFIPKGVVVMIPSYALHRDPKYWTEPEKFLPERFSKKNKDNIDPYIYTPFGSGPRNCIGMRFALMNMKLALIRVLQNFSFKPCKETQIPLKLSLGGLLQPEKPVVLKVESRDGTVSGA
Cytochrome P450 2D6 (Homo sapiens), sequence (P10635 whole entry, looked up): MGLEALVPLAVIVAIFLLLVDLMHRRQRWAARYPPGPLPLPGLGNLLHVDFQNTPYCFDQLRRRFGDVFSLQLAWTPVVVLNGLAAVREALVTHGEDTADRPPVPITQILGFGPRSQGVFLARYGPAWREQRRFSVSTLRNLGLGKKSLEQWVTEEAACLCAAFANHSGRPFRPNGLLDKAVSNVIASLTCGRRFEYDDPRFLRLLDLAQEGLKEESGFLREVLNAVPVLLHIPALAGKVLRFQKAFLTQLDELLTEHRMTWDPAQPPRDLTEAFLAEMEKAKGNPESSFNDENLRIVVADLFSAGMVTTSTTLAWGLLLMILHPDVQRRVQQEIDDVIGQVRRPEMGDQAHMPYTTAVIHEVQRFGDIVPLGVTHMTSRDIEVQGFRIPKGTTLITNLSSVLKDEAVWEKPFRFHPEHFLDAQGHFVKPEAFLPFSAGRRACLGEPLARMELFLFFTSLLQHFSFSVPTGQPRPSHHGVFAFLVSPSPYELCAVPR
Cytochrome P450 2C9 (Homo sapiens), sequence (P11712 whole entry, looked up): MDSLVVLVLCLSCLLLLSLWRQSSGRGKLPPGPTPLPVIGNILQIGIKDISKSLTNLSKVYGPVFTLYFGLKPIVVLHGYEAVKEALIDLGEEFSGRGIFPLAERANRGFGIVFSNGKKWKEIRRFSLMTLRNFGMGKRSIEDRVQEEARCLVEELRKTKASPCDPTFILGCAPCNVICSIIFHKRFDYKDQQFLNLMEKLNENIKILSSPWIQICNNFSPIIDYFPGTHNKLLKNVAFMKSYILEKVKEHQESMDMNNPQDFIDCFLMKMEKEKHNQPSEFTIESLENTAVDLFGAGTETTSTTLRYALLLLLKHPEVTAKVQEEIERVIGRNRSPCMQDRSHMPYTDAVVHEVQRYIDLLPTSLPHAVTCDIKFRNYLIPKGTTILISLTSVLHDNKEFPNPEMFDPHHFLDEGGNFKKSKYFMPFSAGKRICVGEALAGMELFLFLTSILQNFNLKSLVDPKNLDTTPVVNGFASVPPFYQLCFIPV

Oc1ccc(/C=C/c2cc(O)cc(O)c2)cc1
inactive: outcome [1] | Potency [2] | outcome [3] | Potency [4] | Potency [5] | outcome [6] | outcome [7] | Potency [8] | caspase-3 activation [9] -7.92% | outcome [10] | outcome [11] | outcome [12]

CC/C=C\C/C=C\C/C=C\CCCCCCCC(=O)O
inactive: outcome [1] | Potency [2] | outcome [3] | Potency [4] | Potency [5] | outcome [6] | outcome [7] | Potency [8] | outcome [13] | caspase-3 activation [9] 0.606% | outcome [10] | outcome [11] | outcome [12] | Potency [14]

C/C=C/C=C/C(=O)O
inactive: outcome [1] | Potency [2] | outcome [3] | Potency [4] | Potency [5] | outcome [6] | outcome [7] | Potency [8] | outcome [13] | caspase-3 activation [9] -0.294% | outcome [10] | outcome [11] | outcome [12]

O=P(O)(O)O
inactive: outcome [1] | Potency [2] | outcome [3] | Potency [4] | Potency [5] | outcome [6] | outcome [7] | Potency [8] | outcome [13] | caspase-3 activation [9] -0.448% | outcome [10] | outcome [11] | outcome [12]

CC1CCCC(C)N1NC(=O)c1ccc(Cl)c(S(N)(=O)=O)c1 (centres undefined)
inactive: Potency [15]

Cc1c(O)c(=O)ccn1C
inactive: Potency [16]

Cc1cccc(C)c1NC(=O)C1CCCCN1C (centres undefined)
inactive: Potency [14] | Potency [15]

CC(=O)Oc1cccc(C(=O)O)c1OC(C)=O
inactive: Potency [15]

O=C(O)CCC(=O)c1ccc(-c2ccccc2)cc1
inactive: Potency [15]

CCCc1nc(C(C)(C)O)c(C(=O)OCc2oc(=O)oc2C)n1Cc1ccc(-c2ccccc2-c2nn[nH]n2)cc1
inactive: Potency [14] | Potency [15]

O=C(O)Cc1nn(Cc2ccc(Br)cc2F)c(=O)c2ccccc12
inactive: Potency [17]

CCCCC[C@H](O)/C=C/[C@H]1[C@H](O)CC(=O)[C@@H]1C/C=C\CCCC(=O)O
inactive: Potency [18]

CCSc1ccc2c(c1)N(CCCN1CCN(C)CC1)c1ccccc1S2
active: Potency [16] 2510 nM
inactive: Potency [14]
